Several values for one entry are separate records, joined by “and”; a condition that tells them apart may be missing. Equal entries are not always repeated. The whole screen tested about 5,500 compounds, of which about 2,000 (36%) were called active. About 18% were inconclusive and are not listed. Rule as the data show it: active = normalized growth mostly below about 0.91 (no sharp cut-off); inconclusive = no clear call, values can overlap the other calls; inactive = mostly above about 0.92. The list shows a part of the results.
Assay: chemical genetic growth profiling, strain panel (AID 1159580);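 also: tested at 20 µM; growth read once vehicle control cultures reached saturation at 30 °C; 1 = growth at the plate median or of vehicle wells; lower values mean less growth of the strain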
Conditions: growth OD

Measured: normalized growth

CN1C(C)(C)CCCC1(C)C
inactive: S. cerevisiae deletion strains, locus YAL013W, strain DEP1, active compounds read low 1.02 and 1.01 | S. cerevisiae deletion strains, locus YAL040C, strain CLN3, active compounds read low 1.07 | S. cerevisiae deletion strains, locus YBR021W, strain FUR4, active compounds read low 1.01 | S. cerevisiae deletion strains, locus YBR229C, strain ROT2, active compounds read low 1.02 | S. cerevisiae deletion strains, locus YCL029C, strain bik1, active compounds read low 0.988 | S. cerevisiae deletion strains, locus YCL061C, strain MRC1 (second series), active compounds read low 0.994 | S. cerevisiae deletion strains, locus YDL035C, strain GPR1, active compounds read low 1.02 | S. cerevisiae deletion strains, locus YDL074C, strain BRE1, active compounds read low 1.06 | S. cerevisiae deletion strains, locus YDL101C, strain DUN1, active compounds read low 1.02 | S. cerevisiae deletion strains, locus YDL134C, strain PPH21, active compounds read low 1.02 | S. cerevisiae deletion strains, locus YDL185W, strain tfp1, active compounds read low 0.993 | S. cerevisiae deletion strains, locus YDL192W, strain arf1, active compounds read low 0.978 | S. cerevisiae deletion strains, locus YDR101C, strain arx1, active compounds read low 0.969 | S. cerevisiae deletion strains, locus YDR150W, strain NUM1, active compounds read low 1.02 and 1 | S. cerevisiae deletion strains, locus YDR162C, strain NBP2, active compounds read low 1.04 | S. cerevisiae deletion strains, locus YDR318W, strain mcm21, active compounds read low 0.99 | S. cerevisiae deletion strains, locus YDR363W, strain ESC2, active compounds read low 0.997 | S. cerevisiae deletion strains, locus YDR388W, active compounds read low 0.998 | S. cerevisiae deletion strains, locus YDR502C, strain sam2, active compounds read low 1.02 | S. cerevisiae deletion strains, locus YEL061C, strain CIN8, active compounds read low 1.02 | S. cerevisiae deletion strains, locus YER002W, strain NOP16, active compounds read low 1.02 | S. cerevisiae deletion strains, locus YER110C, active compounds read low 0.992 | S. cerevisiae deletion strains, locus YER155C, strain BEM2, active compounds read low 1.02 | S. cerevisiae deletion strains, locus YER167W, strain BCK2, active compounds read low 1.02 | S. cerevisiae deletion strains, locus YGL078C, strain dbp3, active compounds read low 1.01 | S. cerevisiae deletion strains, locus YGL086W, strain mad1, active compounds read low 0.996 | S. cerevisiae deletion strains, locus YGL248W, strain PDE1, active compounds read low 1.03 | S. cerevisiae deletion strains, locus YGR078C, strain PAC10, active compounds read low 1.04 | S. cerevisiae deletion strains, locus YGR135W, strain pre9, active compounds read low 1.01 | S. cerevisiae deletion strains, locus YGR229C, strain SMI1, active compounds read low 1.03 and 0.995 | S. cerevisiae deletion strains, locus YGR252W, strain gcn5, active compounds read low 0.907 | S. cerevisiae deletion strains, locus YHR030C, strain SLT2, active compounds read low 1.01 | S. cerevisiae deletion strains, locus YHR079C, strain IRE1 (second series), active compounds read low 0.988 | S. cerevisiae deletion strains, locus YHR094C, strain hxt1, active compounds read low 1 | S. cerevisiae deletion strains, locus YHR129C, strain ARP1, active compounds read low 1.01 | S. cerevisiae deletion strains, locus YHR200W, strain rpn10, active compounds read low 0.997 | S. cerevisiae deletion strains, locus YIL066C, strain RNR3, active compounds read low 1.03 | S. cerevisiae deletion strains, locus YIL073C, strain SPO22, active compounds read low 0.991 | S. cerevisiae deletion strains, locus YIL125W, strain kgd1, active compounds read low 1.01 | S. cerevisiae deletion strains, locus YIR030C, strain dcg1, active compounds read low 0.999 | S. cerevisiae deletion strains, locus YJL095W, strain BCK1, active compounds read low 1.03 | S. cerevisiae deletion strains, locus YJL134W, strain LCB3, active compounds read low 1.01 | S. cerevisiae deletion strains, locus YJL168C, strain set2, active compounds read low 0.993 | S. cerevisiae deletion strains, locus YJL187C, strain SWE1 (second series), active compounds read low 1.04 | S. cerevisiae deletion strains, locus YJR043C, strain POL32, active compounds read low 1 | S. cerevisiae deletion strains, locus YJR075W, strain HOC1, active compounds read low 1.02 | S. cerevisiae deletion strains, locus YKL009W, strain mrt4, active compounds read low 0.962 | S. cerevisiae deletion strains, locus YKL068W, active compounds read low 1 | S. cerevisiae deletion strains, locus YKL085W, strain MDH1 (second series), active compounds read low 1.01 | S. cerevisiae deletion strains, locus YKL085W, strain MDH1, active compounds read low 1.01 | S. cerevisiae deletion strains, locus YKL190W, strain CNB1, active compounds read low 1.01 | S. cerevisiae deletion strains, locus YKR001C, strain vps1, active compounds read low 0.994 | S. cerevisiae deletion strains, locus YLR039C, strain RIC1, active compounds read low 1.03 | S. cerevisiae deletion strains, locus YLR058C, strain SHM2, active compounds read low 1.02 | S. cerevisiae deletion strains, locus YLR102C, strain apc9, active compounds read low 0.998 | S. cerevisiae deletion strains, locus YLR262C, strain YPT6, active compounds read low 1.02 | S. cerevisiae deletion strains, locus YLR268W, strain sec22, active compounds read low 1.01 | S. cerevisiae deletion strains, locus YLR330W, strain CHS5, active compounds read low 1.01 | S. cerevisiae deletion strains, locus YLR342W, strain FKS1 (second series), active compounds read low 0.996 | S. cerevisiae deletion strains, locus YLR371W, strain rom2, active compounds read low 0.984 | S. cerevisiae deletion strains, locus YLR418C, strain cdc73, active compounds read low 1 | S. cerevisiae deletion strains, locus YML016C, strain PPZ1, active compounds read low 1.02 | S. cerevisiae deletion strains, locus YML032C, strain rad52, active compounds read low 0.995 | S. cerevisiae deletion strains, locus YML124C, strain tub3, active compounds read low 1 | S. cerevisiae deletion strains, locus YMR078C, strain ctf18, active compounds read low 0.999 | S. cerevisiae deletion strains, locus YMR223W, strain ubp8, active compounds read low 0.983 | S. cerevisiae deletion strains, locus YMR263W, strain SAP30, active compounds read low 1.03 | S. cerevisiae deletion strains, locus YMR307W, strain GAS1, active compounds read low 1.04 | S. cerevisiae deletion strains, locus YNL067W, strain RPL9B, active compounds read low 1.03 | S. cerevisiae deletion strains, locus YNL128W, strain TEP1, active compounds read low 1.03 | S. cerevisiae deletion strains, locus YNL153C, strain GIM3, active compounds read low 1.04 and 1.01 | S. cerevisiae deletion strains, locus YNL175C, strain NOP13, active compounds read low 1 | S. cerevisiae deletion strains, locus YNL197C, strain WHI3, active compounds read low 1 | S. cerevisiae deletion strains, locus YNL224C, strain SQS1, active compounds read low 1.01 | S. cerevisiae deletion strains, locus YNL233W, strain BNI4, active compounds read low 1.04 | S. cerevisiae deletion strains, locus YNL250W, strain rad50, active compounds read low 1 | S. cerevisiae deletion strains, locus YNL271C, strain bni1, active compounds read low 0.99 | S. cerevisiae deletion strains, locus YNL298W, strain CLA4, active compounds read low 0.996 | S. cerevisiae deletion strains, locus YNL307C, strain MCK1, active compounds read low 0.993 | S. cerevisiae deletion strains, locus YNL322C, strain KRE1, active compounds read low 1.02 | S. cerevisiae deletion strains, locus YNR052C, strain pop2, active compounds read low 0.982 | S. cerevisiae deletion strains, locus YOL006C, strain TOP1, active compounds read low 1.06 | S. cerevisiae deletion strains, locus YOL012C, strain htz1 1.39 | S. cerevisiae deletion strains, locus YOL147C, strain pex11, active compounds read low 0.996 | S. cerevisiae deletion strains, locus YOR061W, strain CKA2, active compounds read low 1.01 | S. cerevisiae deletion strains, locus YOR069W, strain VPS5, active compounds read low 1.01 | S. cerevisiae deletion strains, locus YOR083W, strain WHI5 (second series), active compounds read low 1.02 | S. cerevisiae deletion strains, locus YOR136W, strain idh2, active compounds read low 0.987 | S. cerevisiae deletion strains, locus YOR144C, strain elg1, active compounds read low 0.99 | S. cerevisiae deletion strains, locus YOR184W, strain ser1, active compounds read low 0.962 | S. cerevisiae deletion strains, locus YOR316C, strain cot1, active compounds read low 1 | S. cerevisiae deletion strains, locus YPL055C, strain LGE1, active compounds read low 1.05 and 1.01 | S. cerevisiae deletion strains, locus YPL241C, strain CIN2, active compounds read low 1.02 | S. cerevisiae deletion strains, locus YPR119W, strain clb2, active compounds read low 1.01 | S. cerevisiae deletion strains, locus YPR141C, strain kar3, active compounds read low 0.994 | S. cerevisiae deletion strains, locus YPR163C, strain tif3, active compounds read low 0.998 | S. cerevisiae deletion strains, locus YPR167C, strain met16, active compounds read low 0.998 | S. cerevisiae deletion strains, strain wtn01, active compounds read low 1.02 | S. cerevisiae strains, strain wild type, active compounds read low 1.02
